Test results: PubChem BioAssay (Tox21)
Several values for one entry are separate records, joined by “and”; a condition that tells them apart may be missing. Identical values can stand only once. Activity calls are given as the source filed them. Unless noted, calls come from the whole dose curve; as a rule, active = well fitted curve in the direction sought with a large enough effect in the repeat runs; inconclusive = weak or mixed curves; inactive = no such curve, though single readings can be large; an effect the other way counts as inactive or inconclusive. Non-standard residues stand in square brackets, D forms with d. Residues, ends and D or L forms follow the SMILES beside them. pGlu = O=C1CC[C@@H](C(=O)O)N1

What was measured:
[1] = qHTS assay for small molecule agonists of the p53 signaling pathway (AID 651631; calls by dose curve; note: nearly all actives have a fitted effect of over 15% in size; note: potency is the fitted concentration of half-maximal effect)
How it was run: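 HCT-116 cells carrying a stable p53 response element–beta-lactamase reporter were plated, rested 5 h at 37 °C, then exposed to compound in DMSO for 16 h at 37 °C; reporter activity was read as FRET substrate fluorescence after 2 h at room temperature.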

[2] = qHTS assay for small molecules that induce genotoxicity in human embryonic kidney cells expressing luciferase-tagged ATAD5 (AID 651632); note: nearly all actives have a fitted effect of over 15% in size; note: potency is the fitted concentration of half-maximal effect
How it was run: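 HEK293T cells carrying a luciferase reporter tagged to ATAD5 were exposed to compound or DMSO vehicle for 16 hr at 37C, 5% CO2. Amplite was added, and after 30 min at room temperature luciferase activity was read as a marker of ATAD5 induction.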

[3] = qHTS assay for small molecule agonists of the p53 signaling pathway - cell viability (AID 651633; calls by dose curve; note: nearly all actives have a fitted effect of over 30% in size; note: potency is the fitted concentration of half-maximal effect)
How it was run: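 Viability counter-read: CellTiter-Glo luminescence (30 min, room temperature) in the same p53RE-bla plates. These plates had been exposed to compounds for 16 h at 37 C.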

[4] = qHTS assay for small molecules that induce genotoxicity in human embryonic kidney cells expressing luciferase-tagged ATAD5 - cell viability (AID 651634; calls by dose curve; note: nearly all actives have a fitted effect of over 25% in size; note: potency is the fitted concentration of half-maximal effect)
How it was run: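 HEK293T cells expressing luciferase-tagged ATAD5 were exposed to compound or DMSO for 15.5 hr at 37C, 5% CO2. Viability was then read as live-cell protease activity by CellTiter-Fluor fluorescence after 30 min at 37C.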

[5] = qHTS assay for small molecule disruptors of the mitochondrial membrane potential - cell viability (AID 720634; calls by dose curve;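 note: human HepG2 liver cancer cells; nearly all actives have a fitted effect of over 20% in size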)
How it was run: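 HepG2 cells seeded overnight at 37 C, then exposed to compound or DMSO for 1 hr at 37 C, 5% CO2. m-MPI dye added, then CellTiter-Glo for 30 min at room temperature; viability read as ATP luminescence.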

[6] = qHTS assay to test for compound auto fluorescence at 590 nm (red) in HepG2 cells (AID 720674)
How it was run: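 Red autofluorescence (Ex/Em 540/590 nm, Rose Bengal sodium equivalents) was measured in HepG2 cells, 2,000 per well in MEM plus 10% FBS, plated overnight at 37 C. Readings were taken 1 hr after adding 23 nL compound or DMSO, at 37 C and 5% CO2.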

[7] = qHTS assay to test for compound auto fluorescence at 535 nm (green) in HepG2 cells (AID 720675)
[8] = qHTS assay to test for compound auto fluorescence at 460 nm (blue) in HEK293 cells (AID 720678)
How it was run: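 Blue-channel (Ex/Em 405/460 nm) intensity measured in HEK293 cultures after overnight compound exposure at 37C; signal expressed relative to triamterene. Cells plated 2,000 per well in 10% dialyzed FBS medium and allowed 4-5 hr to attach.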

[9] = qHTS assay to test for compound auto fluorescence at 590 nm (red) in HEK293 cells (AID 720679)
How it was run: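 Red-channel autofluorescence (Ex/Em 540/590 nm; Rose Bengal sodium reference) was measured after overnight 37C, 5% CO2 exposure of attached HEK293 cells, 2,000 per well in medium with 10% dialyzed FBS.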

[10] = qHTS assay to test for compound auto fluorescence at 535 nm (green) in HEK293 cells (AID 720680)
[11] = qHTS assay to test for compound auto fluorescence at 460 nm (blue) in HEK293 cell free culture (AID 720681)
How it was run: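 Blue fluorescence (Ex 405/Em 460 nm, triamterene-equivalent) was read immediately after pin transfer of compound or DMSO into medium (DMEM, 10% FBS) without cells.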

[12] = qHTS assay to test for compound auto fluorescence at 535 nm (green) in HEK293 cell free culture (AID 720682)
How it was run: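 Read-out: 485/535 nm fluorescence intensity, calibrated against fluorescein. Medium only (DMEM + 10% FBS, no cells); test compound or DMSO vehicle added by pintool before plate reading.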

[13] = qHTS assay to test for compound auto fluorescence at 590 nm (red) in HEK293 cell free culture (AID 720683)
How it was run: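 Red-channel autofluorescence of compounds in culture medium (DMEM, 10% FBS), no cells, measured at 540/590 nm. Rose Bengal sodium is the reference fluorophore for equivalence.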

[14] = qHTS assay to test for compound auto fluorescence at 590 nm (red) in HepG2 cell free culture (AID 720684)
How it was run: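 Steps: dispense MEM/10% FBS medium, no cells; pin compound or DMSO vehicle; read red channel, Ex/Em 540/590 nm. Output given as Rose Bengal sodium equivalents.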

[15] = qHTS assay to test for compound auto fluorescence at 460 nm (blue) in HepG2 cell free culture (AID 720685)
How it was run: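 Compound (23 nL) or DMSO pinned into cell-free MEM with 10% FBS; blue fluorescence read at 405/460 nm excitation/emission, expressed as auto-fluorescence equivalency to triamterene.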

[16] = qHTS assay to test for compound auto fluorescence at 535 nm (green) in HepG2 cell free culture (AID 720686)
[17] = qHTS assay to test for compound auto fluorescence at 460 nm (blue) in HepG2 cells (AID 720687)
How it was run: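 Blue-channel autofluorescence (Ex/Em 405/460 nm, triamterene-equivalent) was measured after 1 hr compound exposure at 37 C, 5% CO2. Cells were HepG2, plated overnight at 37 C in MEM plus 10% FBS.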

[18] = qHTS assay for small molecule disruptors of the mitochondrial membrane potential (AID 720635); note: potency is the fitted concentration of half-maximal effect
How it was run: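 Mitochondrial membrane potential tracked with Mito-MPS dye, red aggregates (ex 540/em 590 nm) against green monomers (ex 490/em 535 nm). Compound treatment 1 hr at 37C, dye 30 min in HepG2.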

[19] = biological target: Glucocorticoid receptor (Homo sapiens) (UniProt P04150); test: qHTS assay to identify small molecule agonists of the glucocorticoid receptor (GR) signaling pathway (AID 720691; active = well fitted activation curve with a large enough effect in the signal ratio in the repeat runs, not every such curve was filed as active; inconclusive = weak or mixed curves, or effect the other way; inactive = no such curve, though single readings can be large or run the other way; the % refers to the signal ratio; note: potency is the fitted concentration of half-maximal effect); settings: GR-bla HeLa, beta-lactamase reporter ratio, 18 h; activation: at 62.4 µM (top of the series)
How it was run: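 GR-bla HeLa cells (beta-lactamase reporter under glucocorticoid response element) were plated 4 h at 37 C/5% CO2, given compounds in DMSO, and incubated 18 h at 37 C. LiveBLAzer B/G FRET substrate was added for 2 h at room temperature, then fluorescence intensity read.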

[20] = biological target: Glucocorticoid receptor (Homo sapiens) (UniProt P04150); test: qHTS assay to identify small molecule antagonists of the glucocorticoid receptor (GR) signaling pathway (AID 720692; active = well fitted inhibition curve with a large enough effect in the signal ratio in the repeat runs, not every such curve was filed as active; inconclusive = weak or mixed curves, or effect the other way; inactive = no such curve, though single readings can be large or run the other way; the % refers to the signal ratio)
How it was run: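 GR-bla HeLa cells (beta-lactamase reporter under glucocorticoid response element) were pre-plated 4 h at 37 C, treated with compounds plus 5 nM dexamethasone (final) for 18 h, then read by LiveBLAzer B/G FRET fluorescence after 2 h.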

Measured: Potency

Glucocorticoid receptor (Homo sapiens), sequence (P04150 whole entry, looked up): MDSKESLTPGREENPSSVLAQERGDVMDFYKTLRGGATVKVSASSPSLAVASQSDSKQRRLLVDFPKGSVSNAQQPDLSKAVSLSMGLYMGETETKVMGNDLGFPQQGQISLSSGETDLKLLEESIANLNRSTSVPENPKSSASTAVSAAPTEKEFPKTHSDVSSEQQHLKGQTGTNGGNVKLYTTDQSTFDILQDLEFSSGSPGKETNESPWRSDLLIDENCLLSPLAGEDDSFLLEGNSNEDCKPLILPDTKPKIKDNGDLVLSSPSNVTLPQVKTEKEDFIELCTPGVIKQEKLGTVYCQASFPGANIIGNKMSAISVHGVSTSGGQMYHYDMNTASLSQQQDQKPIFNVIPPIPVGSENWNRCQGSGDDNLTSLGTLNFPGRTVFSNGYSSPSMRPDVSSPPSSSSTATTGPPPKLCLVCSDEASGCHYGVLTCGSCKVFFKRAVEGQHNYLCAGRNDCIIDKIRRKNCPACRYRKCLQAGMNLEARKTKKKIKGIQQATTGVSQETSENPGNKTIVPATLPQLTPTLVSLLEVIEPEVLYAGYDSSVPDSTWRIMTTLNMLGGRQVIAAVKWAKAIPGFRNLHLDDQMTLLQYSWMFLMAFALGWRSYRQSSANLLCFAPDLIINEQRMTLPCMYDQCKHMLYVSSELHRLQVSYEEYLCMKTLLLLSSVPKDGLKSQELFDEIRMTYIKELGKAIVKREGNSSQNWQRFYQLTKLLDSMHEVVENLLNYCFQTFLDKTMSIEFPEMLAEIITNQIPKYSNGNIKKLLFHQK

CO[C@H]1C[C@H](O[C@H]2[C@H](C)[C@@H](O[C@@H]3O[C@H](C)C[C@H](N(C)C)[C@H]3OC(C)=O)[C@@H](C)C[C@]3(CO3)C(=O)[C@H](C)[C@@H](OC(C)=O)[C@@H](C)[C@@H](C)OC(=O)[C@@H]2C)O[C@@H](C)[C@@H]1OC(C)=O
not listed: [18] | [19] | [20]
inactive: all other assays above

COC(=O)[C@H]1[C@H]2C[C@@H]3c4[nH]c5cc(OC)ccc5c4CCN3C[C@H]2C[C@H](OC)[C@@H]1OC
not listed: [8] | [10] | [11] | [15] | [17]
inactive: all other assays above

CC(O)CN(C)C (centres undefined)
not listed: [18] | [19] | [20]
inactive: all other assays above

O=C(OCCO)c1ccccc1O
not listed: [18]
inactive: all other assays above

CC(C)(C)CC(C)(C)c1cc(Cc2cc(C(C)(C)CC(C)(C)C)cc(-n3nc4ccccc4n3)c2O)c(O)c(-n2nc3ccccc3n2)c1
not listed: [18] | [19] | [20]
inactive: all other assays above

CN(C(=O)CO)c1c(I)c(C(=O)NCC(O)CO)c(I)c(C(=O)NCC(O)CO)c1I (centres undefined)
not listed: [7]
inactive: all other assays above

CCOC(=O)c1cc(-c2ccccc2)nc2ccc(C)cc12
not listed: [18] | [20]
inactive: all other assays above

CC[C@H](C)[C@H](NC(=O)[C@H](Cc1ccccc1)NC(=O)[C@H](C)NC(=O)[C@H](CC(=O)O)NC(=O)[C@H](CCCCN)NC(=O)[C@H](CO)NC(=O)[C@@H]1CCCN1C(=O)[C@@H]1CCC(=O)N1)C(=O)NCC(=O)N[C@@H](CC(C)C)C(=O)N[C@@H](CCSC)C(N)=O ([pGlu]PSKDAFIGLM-NH2)
not listed: [18] | [19] | [20]
inactive: all other assays above

CCC(C)[C@@H](N)C(=O)O (some centres undefined)
not listed: [18]
inactive: all other assays above

Cn1cc(NC(=O)c2cc(NC(=O)c3cc(NC=O)cn3C)cn2C)cc1C(=O)NCCC(=N)N
not listed: [18] | [19] | [20]
inactive: all other assays above

Cc1nnc(C(C)C)n1C1C[C@H]2CC[C@@H](C1)N2CC[C@H](NC(=O)C1CCC(F)(F)CC1)c1ccccc1 (some centres undefined)
not listed: [18] | [19] | [20]
inactive: all other assays above

CCCCCCCCCCCCCCCCCCOP(=O)([O-])OC1CC[N+](C)(C)CC1
not listed: [7]
inactive: all other assays above

CC(=O)Oc1cccc(C(=O)O)c1OC(C)=O
not listed: [18]
inactive: all other assays above

Cc1cc(-n2c(=O)[nH]c(=O)n(C)c2=O)ccc1Oc1ccc(S(=O)(=O)C(F)(F)F)cc1
not listed: [11] | [20]
inactive: all other assays above

C[C@@H](O)[C@H]1C(=O)N2C(C(=O)[O-])=C(SC3Cn4cnc[n+]4C3)[C@H](C)[C@H]12 (some centres undefined)
not listed: [18]
inactive: all other assays above

CC1(C)S[C@@H]2[C@H](NC(=O)Cc3ccccc3)C(=O)N2[C@H]1C(=O)O
not listed: [10]
inactive: all other assays above

C#CCC(Cc1cnc2nc(N)nc(N)c2n1)c1ccc(C(=O)N[C@@H](CCC(=O)O)C(=O)O)cc1 (some centres undefined)
active: [1] 266 nM | [3] 0.266 µM | [4] 211 nM
not listed: [8] | [11] | [15] | [17]
inactive: all other assays above

Nc1c(Br)cc(Br)cc1CNC1CCC(O)CC1 (centres undefined)
not listed: [18] | [20]
inactive: all other assays above

CC(=O)[C@]1(O)Cc2c(O)c3c(c(O)c2[C@@H](O[C@H]2C[C@H](N)[C@H](O)[C@H](C)O2)C1)C(=O)c1c(O)cccc1C3=O
active: [1] 944 nM and 2.37 µM | [2] 750 nM and 944 nM | [4] 10.6 µM and 11.9 µM | [18] 441 nM and 5.31 µM | [19] 10.7 µM [inconclusive] and 23.9 µM [inconclusive]
not listed: [7] | [16] | [20]
inactive: all other assays above

C/C=C(/CC[C@@H](C)[C@H]1CC[C@H]2C3=CC[C@H]4[C@H](C)[C@@H](O)CC[C@]4(C)[C@H]3CC[C@]12C)C(C)C
not listed: [18] | [19] | [20]
inactive: all other assays above

c1cnc2cc3c(cc2n1)[C@@H]1CNC[C@H]3C1
not listed: [18] | [19] | [20]
inactive: all other assays above

CC[N+](C)(C)Cc1ccccc1Br
not listed: [11] | [14]
inactive: all other assays above

CCOC(=O)[C@H](CCc1ccccc1)N[C@@H](C)C(=O)N1CC2(C[C@H]1C(=O)O)SCCS2
not listed: [7] | [19]
inactive: all other assays above

CN(C)C=Nc1c(I)cc(I)c(CCC(=O)O)c1I
not listed: [18] | [19] | [20]
inactive: all other assays above

Cc1ccccc1OCC(O)CNCCOc1ccc(C(N)=O)cc1 (centres undefined)
not listed: [18]
inactive: all other assays above

CCC(C)(C)OC(=O)N[C@@H](Cc1c[nH]c2ccccc12)C(=O)N[C@@H](CCSC)C(=O)N[C@@H](CC(=O)O)C(=O)N[C@@H](Cc1ccccc1)C(N)=O
not listed: [7] | [10] | [15]
inactive: all other assays above

NC(=O)OCC(O)COc1ccc(Cl)cc1 (centres undefined)
not listed: [18]
inactive: all other assays above
